PubChem BioAssay AID488857 (Sanford-Burnham Center for Chemical Genomics, 2010)
Among all 1,400 compounds or so, about 560 (40%) were called active. The set was probably picked from earlier hits. The list shows a part of the results. A number with no mark means an inactive call.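 How the source made its calls: active means mean inhibition over duplicate tests at 10 µM above 50%; inactive means the rest.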

experiment: ASC/caspase-1 reporter retest in S. cerevisiae at one dose, specificity check for NALP1 project (AID 488857); conditions: S. cerevisiae ASC/Caspase-1, beta-galactosidase luminescence, 24 h; at 10 µM; hits give high values

| SMILES | inhibition |
| --- | --- |
| CN(C)CCCN(C(=O)c1sc2ccccc2c1Cl)c1nc2ccc(F)cc2s1 | 55.7% (active) |
| CCc1cc(OCCCCNCc2ccccc2)ccc1Cl | 44.5% |
| CCCCNC1CCS(=O)(=O)C1 (stereo unspecified) | 37.9% |
| O=C(CCN1C(=O)c2ccccc2C1=O)N1CCN(C2c3ccccc3-c3ccccc32)CC1 | 18.1% |
| CC[n+]1c(/C=C/c2ccc(N(C)C)cc2)ccc2ccccc21 | 96.5% (active) |
| c1ccc(COc2ccc(OCCN3CCCCC3)cc2)cc1 | 39.1% |
| Cc1nc(NC(=O)CCc2ccccc2)ccc1Br | 63.3% (active) |
| C(#Cc1ccc(C#CCN2CCCC2)cc1)CN1CCCC1 | 42.5% |
| CCOC(=O)N/N=C/c1ccc(N(CC)CC)cc1O | 72.5% (active) |
| O=C(Nc1ccc(-c2cn3ccccc3n2)cc1)c1ccco1 | 84% (active) |
| CC(=O)N1N=C(c2ccc3ccccc3c2)OC1(C)C | 86.5% (active) |
| Cc1ccc(C(C[N+](=O)[O-])c2c(C)[nH]n(-c3ccccc3)c2=O)cc1 (stereo unspecified) | 82.5% (active) |
| N#Cc1ccc(-c2ccc(Cl)cc2)nc1SCC(=O)c1cccc(Cl)c1 | 25.2% |
| Cc1ccc(C(=O)c2c(NC(=O)c3ccncc3)sc3c2CCCC3)cc1 | 58.1% (active) |
| CC(C)(CN1CCN(Cc2ccccc2)CC1)NS(=O)(=O)c1ccc(Cl)cc1 | 41.8% |
| CCSc1ncc(/C=N/Nc2ccccc2)n1C | 75.3% (active) |
| CC1CCCCN1C(=S)Nc1ccc2nc3n(c(=O)c2c1)CCCCC3 (stereo unspecified) | 40.4% |
| CCOC(=O)C(=O)NNc1ccc(Cl)cc1 | 42.9% |
| CCOC(=O)Nc1ccc2c(C)cc(=O)oc2c1 | 58.4% (active) |
| COc1ccnc(N2CCN(c3ccccc3)CC2)c1C#N | 56.4% (active) |
| O=C(Cc1ccc([N+](=O)[O-])cc1)c1ccc(O)cc1O | 49.1% |
| Cc1cc(Cl)c(OCCOCCN2CCC(C)CC2)c(Br)c1 | 53.7% (active) |
| CSc1sc(C(=O)N2CCc3ccccc32)cc1S(=O)(=O)C(C)C | 30% |
| CCOC(=O)C(=CNNc1ccsc1C(=O)OC)C(=O)OCC | 41% |
| COC(=O)c1c(N)c(C#N)c2n1CCCCC2 | 37.8% |
| Cc1sc(NC(=O)c2cc3ccccc3oc2=O)c(C(=O)OC(C)C)c1-c1ccccc1 | 36% |

| SMILES | inhibition |
| --- | --- |
| CCOc1cc(/C=N/NC(=O)c2nn(C)cc2Br)ccc1OCc1ccccc1Cl | 26.2% |
| COC1=C(Nc2ccccc2)C(=O)c2ccccc2C1=O | 26.2% |
| O=C(Nc1ccc(Cl)c(Cl)c1)Oc1ccc(NC(=O)c2ccco2)cc1 | 54.6% (active) |
| O=C(NC1CCCCC1)c1noc2c1CCCCC2 | 71.2% (active) |
| COC(=O)N/N=C(\C)c1ccc2ccccc2c1OC(F)F | 62.3% (active) |
| CCSc1nnc(NC(=O)c2ccccc2)s1 | 85.4% (active) |
| OCCN(CCO)c1ncnc2c1oc1ccc(Br)cc12 | 29.6% |
| O=C(c1ccc(Cl)c([N+](=O)[O-])c1)N(c1ccccn1)c1ccccn1 | 23.8% |
| Cc1ccccc1N=C/C=C1\N(C)c2ccccc2C1(C)C | 42.5% |
| CCCCOc1ccc(C(=O)CCN2CCCCC2)cc1 | 32.5% |
| CCN1/C(=C/C=C/C=C/c2sc3ccccc3[n+]2CC)Sc2ccccc21 | 41% |
| O=C(O)Cn1nc(-c2ccccc2)oc1=O | 20.1% |
| COc1ccc(CNCC(O)(c2ccccc2)c2ccc(Cl)cc2)cc1 (stereo unspecified) | 60% (active) |
| Cc1cc2ccccc2n1CCNCc1c(C(=O)N2CCOCC2)nc2ccccn12 | 21.8% |
| C#C[C@]1(O)CC[C@H]2[C@@H]3CCc4cc(O)ccc4[C@H]3CC[C@@]21C | 79.5% (active) |
| CC(C)Oc1ccc(Cc2cnc(N)nc2N)cc1 | 48% |
| O=C(C[n+]1ccc(C(=O)N/N=C/c2ccc(OCc3ccccc3)cc2)cc1)c1ccccc1 | 54.6% (active) |
| CC(CC(=O)Nc1cccc(Cl)c1)c1ccccc1 (stereo unspecified) | 50% (active) |
| COCc1cc(=O)[nH]c(/N=C(\N)Nc2cccc(C)c2)n1 | 25.1% |
| COc1ccc(/C=C2\COc3ccccc3C2=O)cc1OC | 81.6% (active) |
| COc1cc(C2Nc3ccccc3C(=O)N2c2ccccc2)ccc1O (stereo unspecified) | 15.1% |
| CN1C/C(=C/c2ccncc2)C(=O)/C(=C/c2ccncc2)C1 | 26.9% |
| COc1ccc(C(=O)Cn2c(C(=O)/C=C/c3ccccc3)nc3ccccc32)cc1 | 39% |
| CN(C)c1ccc(/C=C/c2ccc3ccccc3[n+]2C)cc1 | 96.8% (active) |
| O=C(Nc1cccc(-c2cn3ccccc3n2)c1)c1cccc(Cl)c1 | 58.9% (active) |
